Measured values as given in PubChem BioAssay AID1347426 (Functional Genomics Laboratory (NCATS/FGL), 2020).
The campaign covered roughly 31,000 sequences. About 1,400 (4.5%) were called active. This excerpt belongs to a sample that is enriched for actives. Values without a mark were called inactive.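 How the source made its calls: active means median seed-adjusted z-score above 1 or below -1; inactive means the rest.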

Assay: Novel Modifiers of Survival Motor Neuron (SMN) Protein: Gene Identification via Genome-wide siRNA Screen
Settings: HEK293T SMN2-luciferase reporter, siRNA knockdown, 72 h; actives lie on both sides
Source text: Spinal muscular atrophy (SMA) is the most common neuromuscular autosomal recessive disorder and one of the leading genetic causes of infant death. SMA results from mutations inducing loss of function or deletion in the survival of motor neuron-1 gene (SMN1), leading to deficiency of the survival motor neuron (SMN) protein. Although a second nearly identical gene, SMN2, is retained in humans, its expression primarily produces an aberrantly spliced isoform that is largely unstable and quickly degraded. We performed a genome-wide RNAi screen using a cell-based reporter assay to identify genes and pathways that modulate SMN protein stability. The screen identified over 200 genes that led to the greatest increase or decrease in luciferase expression.
Using HEK293T cells stably expressing a luciferase reporter that combines the promoter and splicing based cassettes in tandem with the major portion of the native SMN2 cDNA with luciferase, we performed a genome-wide RNAi screen to identify modulators of SMN protein levels. Luciferase is expressed when full-length SMN protein is generated with luminescence signal proportional to SMN protein levels. Our luciferase-based reporter assay was used to screen Ambion Silencer Select Human Druggable Genome siRNA library (10418 genes, 3 unique siRNAs per gene) using lipid-based reverse transfection.
Briefly, 1 pmol of each siRNA was spotted to a well of a 384-well plate (Corning, Corning, NY) and 20 microL of serum-free DMEM containing […] of Lipofectamine RNAiMax (Life Technologies, Carlsbad, CA) was then added to each well. Transfected cells were maintained at 37 degrees C in 5% CO2 for 72 hours, 20 microL of ONE-Glo Reagent (Promega) was added to wells for luciferase quantification. Raw luminescence reads were normalized to Ambion(R) Silencer(R) Negative Control #2 siRNA, then log10 transformed. A robust statistical measure of median absolute deviation (MAD) to standardize siRNA activities from each screen. Common Seed Analysis was used to help prioritize clean hits as opposed to those appearing to arise from seed based off-target effects. Candidate modulators were defined as the genes having a MAD score greater than 1.0 or less than -1.0.
In the case of CCACCUAUAAAGUUCUAAATT against CAPRIN1, the median seed-adjusted z-score is reported as 1.36 (active).
In the case of GGGAUUGAGUUAAAACUAUTT against SOX7, the median seed-adjusted z-score is reported as -0.387.
In the case of CGGCGUCUCUACUACGUCUTT against CLEC11A, the median seed-adjusted z-score is reported as -1.1 (active).
CCUCAAGGAUUGGGACUAUTT against SLC22A17 gave a median seed-adjusted z-score of -0.149.
CACCCACCGCCACAAUAAATT against BSG showed a median seed-adjusted z-score of 0.211.
For AUACGGCUCUAACAGAUUATT against DBI, the median seed-adjusted z-score was 0.0661.
With UCCUCUAAAAAUUACAGUATT against TUBB2A the median seed-adjusted z-score was 1.03 (active).
GAUGAGUGCUGCUUCCGGATT against IGF1 showed a median seed-adjusted z-score of 0.559.
With CUGUUCUGCUUAUAUGGAATT against HNRPLL the median seed-adjusted z-score was 0.
With CGCUCCUUGUCAAAAGAAATT against KCNS3 the median seed-adjusted z-score was 0.103.
Sequence CCUUACCUGGAGUACCCAATT against PMPCA has a median seed-adjusted z-score of -0.985.
CUAAUUCAACAUUACAUCATT against ZNF550 gave a median seed-adjusted z-score of 0.131.
In the case of GUCUUAGAAUGUGAACGUATT against CCNL1, the median seed-adjusted z-score is reported as -1.26 (active).
Sequence CUAAGAAUCUGCUUAGUAATT against CLDN5 has a median seed-adjusted z-score of 0.
In the case of ACCUUGGUGUUGGACCUCATT against RNF26, the median seed-adjusted z-score is reported as 0.359.
Work on CAAUGUCCGUGAUCAUGAUTT against SARDH yielded a median seed-adjusted z-score of -0.195.
Sequence UGGUGUCGCUGGAGAAGUATT against GPX7 has a median seed-adjusted z-score of -0.971.
With GAAUUGGAAGAAGAUAUCATT against RHOBTB3 the median seed-adjusted z-score was 0.256.
In the case of GGUGGUCCAUGAAAAAGCATT against SOD1, the median seed-adjusted z-score is reported as -0.8.
Sequence GUGCCUUGCUAUUCUAAGATT against NEUROD1 has a median seed-adjusted z-score of 0.
With GGUUUUAGACCACACUAAATT against MSH3 the median seed-adjusted z-score was 0.428.
GCUUUUCCCGGUCAGAUCATT against KLF12 gave a median seed-adjusted z-score of -0.0892.
For GACAAAUGUUUGGUCAAUUTT against A2BP1, the median seed-adjusted z-score was 1.17 (active).
With GUAUGCUCCCGAUCAAGUATT against APOBEC3A the median seed-adjusted z-score was 0.467.
GGAUCGGGUGUAUCAACAATT against SRP54 showed a median seed-adjusted z-score of 0.203.
In the case of CUACAUUGCUGGGACUAAUTT against RRM1, the median seed-adjusted z-score is reported as -5.51 (active).
For GGACCAUCCAGCUUCUGGATT against GALE, the median seed-adjusted z-score was -0.153.
For CGAAAACUGAUACACUUGATT against KSR2, the median seed-adjusted z-score was -0.371.
GGAAGACUCAUUGAACAUATT against CASP1 showed a median seed-adjusted z-score of -0.331.
For CUAUGGACCAGUCAAAUAATT against NDUFB7, the median seed-adjusted z-score was -0.379.
In the case of CCACGUCUCUGGAGAGUUUTT against ALAD, the median seed-adjusted z-score is reported as 0.0952.
For CCUCAGCUUUUACAGCAAATT against RAD23A, the median seed-adjusted z-score was -1.13 (active).
In the case of GAUGCAUCAUCUGAAUAAATT against CPA6, the median seed-adjusted z-score is reported as 0.343.
For UCACUGAAAUGAAACUGGUTT against ACBD4, the median seed-adjusted z-score was -0.363.
With GCAGCUGUUUGGAACCAAATT against TRIM47 the median seed-adjusted z-score was 0.707.
Work on GCGUUGGUCGGGAUGAUUATT against P2RY10 yielded a median seed-adjusted z-score of -0.432.
With GGGAGAGUGUGCUACGAAATT against NEIL1 the median seed-adjusted z-score was -0.168.
GACAAUAUCCUACCCAUUUTT against SLC25A16 gave a median seed-adjusted z-score of 0.0479.
With GGCCGUUUGUCAUUCCCUUTT against CBFA2T3 the median seed-adjusted z-score was -0.135.
For GCCUUAAGGUCAAGGUCUATT against UNC5B, the median seed-adjusted z-score was -0.0207.
Work on GUUACUCACAUUUUCUUUATT against AKR7A3 yielded a median seed-adjusted z-score of 0.455.
With UGCGUUUUCUGAUAACUCATT against PTP4A2 the median seed-adjusted z-score was -1.45 (active).
For GGUACGAAUGAAUACCUUUTT against PTPN4, the median seed-adjusted z-score was -0.447.
With CUACGGCUUUGGAGAUAUATT against RECQL the median seed-adjusted z-score was -0.905.
GCAAGGAUCAGUUUCCGGATT against RHOC showed a median seed-adjusted z-score of -0.579.
GAGUCUGAAGGAUACUAUUTT against PGAM1 gave a median seed-adjusted z-score of -0.234.
CCUACUAUCAAGAUUCAAATT against HERC3 gave a median seed-adjusted z-score of -0.0884.
With GGUCACCACCAAAUACGUUTT against B4GALNT2 the median seed-adjusted z-score was -0.174.
For UGAGAGCUCUAGAUAUGAATT against ZNF768, the median seed-adjusted z-score was 0.169.
In the case of CUGGCUACGUGAAUGUGCATT against ZDHHC12, the median seed-adjusted z-score is reported as -0.0312.
With GCCUGUUCGAAAGCGCAAATT against UBR4 the median seed-adjusted z-score was 0.602.
With GAGUAUCUCUGAAACCUCUTT against IL1A the median seed-adjusted z-score was 1.12 (active).
In the case of GCCUGAUACAAAAUCAACATT against TRPC5, the median seed-adjusted z-score is reported as -1.14 (active).
In the case of GCUAUUGAAAGUACACCUATT against NARG1, the median seed-adjusted z-score is reported as -1.02 (active).
